# Assay results published in the supplement of paper PMC6992640.
# Tested on: WHIM30 (cells of a triple-negative basal-like breast cancer xenograft)
# Assay: cell viability of combination (% of vehicle); higher = less cytotoxic
# Details: 1 µM; 72 h; partner dose: 10 nM
# Procedure: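 PDX cells were treated for 72 h with each drug at 1 µM plus carfilzomib (10 nM; 100 nM for WHIM2). Luciferase viability is expressed as percent of vehicle.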
row,SMILES,cell viability of combination
1,O=C(c1ccc(F)c(F)c1Nc1ccc(I)cc1F)N1CC(O)(C2CCCCN2)C1 (stereo not given) [Cobimetinib] + CC(C)C[C@H](NC(=O)[C@H](CCc1ccccc1)NC(=O)CN1CCOCC1)C(=O)N[C@@H](Cc1ccccc1)C(=O)N[C@@H](CC(C)C)C(=O)[C@@]1(C)CO1 [Carfilzomib],24.7
2,COc1cc2c(Oc3ccc(NC(=O)C4(C(=O)Nc5ccc(F)cc5)CC4)cc3F)ccnc2cc1OCCCN1CCOCC1 + CC(C)C[C@H](NC(=O)[C@H](CCc1ccccc1)NC(=O)CN1CCOCC1)C(=O)N[C@@H](Cc1ccccc1)C(=O)N[C@@H](CC(C)C)C(=O)[C@@]1(C)CO1 [Carfilzomib],22.4
3,COc1ccc2cc1Oc1ccc(cc1)CC1c3c(cc4c(c3Oc3cc5c(cc3OC)CCN(C)C5C2)OCO4)CCN1C (stereo not given) [Cepharanthine] + CC(C)C[C@H](NC(=O)[C@H](CCc1ccccc1)NC(=O)CN1CCOCC1)C(=O)N[C@@H](Cc1ccccc1)C(=O)N[C@@H](CC(C)C)C(=O)[C@@]1(C)CO1 [Carfilzomib],9.41
4,COC(=O)C1=C(C)NC(C)=C(C(=O)OC2CCCN(Cc3ccccc3)C2)C1c1cccc([N+](=O)[O-])c1.Cl (stereo not given) [Benidipine HCl] + CC(C)C[C@H](NC(=O)[C@H](CCc1ccccc1)NC(=O)CN1CCOCC1)C(=O)N[C@@H](Cc1ccccc1)C(=O)N[C@@H](CC(C)C)C(=O)[C@@]1(C)CO1 [Carfilzomib],13.6
5,COc1ncc(-c2ccc3nccc(-c4ccnnc4)c3c2)cc1NS(=O)(=O)c1ccc(F)cc1F + CC(C)C[C@H](NC(=O)[C@H](CCc1ccccc1)NC(=O)CN1CCOCC1)C(=O)N[C@@H](Cc1ccccc1)C(=O)N[C@@H](CC(C)C)C(=O)[C@@]1(C)CO1 [Carfilzomib],8.27
6,CCCCCOc1ccc(-c2ccc(-c3ccc(C(=O)N[C@H]4C[C@@H](O)[C@@H](O)NC(=O)[C@@H]5[C@@H](O)[C@@H](C)CN5C(=O)[C@H]([C@@H](C)O)NC(=O)[C@H]([C@H](O)[C@@H](O)c5ccc(O)cc5)NC(=O)[C@@H]5C[C@@H](O)CN5C(=O)[C@H]([C@@H](C)O)NC4=O)cc3)cc2)cc1 [Anidulafungin] + CC(C)C[C@H](NC(=O)[C@H](CCc1ccccc1)NC(=O)CN1CCOCC1)C(=O)N[C@@H](Cc1ccccc1)C(=O)N[C@@H](CC(C)C)C(=O)[C@@]1(C)CO1 [Carfilzomib],16.7
7,COc1cc2nccc(Oc3ccc(NC(=O)Nc4cc(C)on4)c(Cl)c3)c2cc1OC [Tivozanib (AV-951)] + CC(C)C[C@H](NC(=O)[C@H](CCc1ccccc1)NC(=O)CN1CCOCC1)C(=O)N[C@@H](Cc1ccccc1)C(=O)N[C@@H](CC(C)C)C(=O)[C@@]1(C)CO1 [Carfilzomib],18.1
8,CC(C)N=c1cc2n(-c3ccc(Cl)cc3)c3ccccc3nc-2cc1Nc1ccc(Cl)cc1 [Clofazimine] + CC(C)C[C@H](NC(=O)[C@H](CCc1ccccc1)NC(=O)CN1CCOCC1)C(=O)N[C@@H](Cc1ccccc1)C(=O)N[C@@H](CC(C)C)C(=O)[C@@]1(C)CO1 [Carfilzomib],16.7
9,CC(=O)c1cc2c(o1)C(=O)c1ccccc1C2=O [Napabucasin] + CC(C)C[C@H](NC(=O)[C@H](CCc1ccccc1)NC(=O)CN1CCOCC1)C(=O)N[C@@H](Cc1ccccc1)C(=O)N[C@@H](CC(C)C)C(=O)[C@@]1(C)CO1 [Carfilzomib],5.17
10,CSc1ccc2c(c1)N(CCC1CCCCN1C)c1ccccc1S2.Cl (stereo not given) [Thioridazine HCl] + CC(C)C[C@H](NC(=O)[C@H](CCc1ccccc1)NC(=O)CN1CCOCC1)C(=O)N[C@@H](Cc1ccccc1)C(=O)N[C@@H](CC(C)C)C(=O)[C@@]1(C)CO1 [Carfilzomib],17.7
11,CCN1CCN(Cc2ccc(Nc3ncc(F)c(-c4cc(F)c5nc(C)n(C(C)C)c5c4)n3)nc2)CC1.CS(=O)(=O)O + CC(C)C[C@H](NC(=O)[C@H](CCc1ccccc1)NC(=O)CN1CCOCC1)C(=O)N[C@@H](Cc1ccccc1)C(=O)N[C@@H](CC(C)C)C(=O)[C@@]1(C)CO1 [Carfilzomib],23.6
12,Clc1ccc(COC(Cn2ccnc2)c2ccc(Cl)cc2Cl)c(Cl)c1.O=[N+]([O-])O (stereo not given) [Miconazole Nitrate] + CC(C)C[C@H](NC(=O)[C@H](CCc1ccccc1)NC(=O)CN1CCOCC1)C(=O)N[C@@H](Cc1ccccc1)C(=O)N[C@@H](CC(C)C)C(=O)[C@@]1(C)CO1 [Carfilzomib],14
13,CC(O)C(=O)O.CCOc1ccc2nc3cc(N)ccc3c(N)c2c1.O [Ethacridine lactate monohydrate] + CC(C)C[C@H](NC(=O)[C@H](CCc1ccccc1)NC(=O)CN1CCOCC1)C(=O)N[C@@H](Cc1ccccc1)C(=O)N[C@@H](CC(C)C)C(=O)[C@@]1(C)CO1 [Carfilzomib],15.2
14,COc1cccc2c1C(=O)c1c(O)c3c(c(O)c1C2=O)CC(O)(C(=O)CO)CC3OC1CC(N)C(O)C(C)O1.Cl (stereo not given) [Epirubicin HCl] + CC(C)C[C@H](NC(=O)[C@H](CCc1ccccc1)NC(=O)CN1CCOCC1)C(=O)N[C@@H](Cc1ccccc1)C(=O)N[C@@H](CC(C)C)C(=O)[C@@]1(C)CO1 [Carfilzomib],5.02
15,CN(C)CCOc1ccc(C(=C(CCCl)c2ccccc2)c2ccccc2)cc1.O=C(O)CC(O)(CC(=O)O)C(=O)O [Toremifene Citrate] + CC(C)C[C@H](NC(=O)[C@H](CCc1ccccc1)NC(=O)CN1CCOCC1)C(=O)N[C@@H](Cc1ccccc1)C(=O)N[C@@H](CC(C)C)C(=O)[C@@]1(C)CO1 [Carfilzomib],17.1
16,COc1cccc2c1C(=O)c1c(O)c3c(c(O)c1C2=O)C[C@@](O)(C(C)=O)C[C@@H]3O[C@H]1C[C@H](N)[C@H](O)[C@H](C)O1.Cl [Daunorubicin HCl] + CC(C)C[C@H](NC(=O)[C@H](CCc1ccccc1)NC(=O)CN1CCOCC1)C(=O)N[C@@H](Cc1ccccc1)C(=O)N[C@@H](CC(C)C)C(=O)[C@@]1(C)CO1 [Carfilzomib],4.41
17,CCc1c(Cl)c(O)c(Cl)c(O)c1C(=O)OC1C(C)OC(OCC2=CC=CCC(O)C(C)=CC(CC)C(OC3OC(C)(C)C(OC(=O)C(C)C)C(O)C3O)C(C)=CC(C)=CCC(C(C)O)OC2=O)C(OC)C1O (stereo not given) [Fidaxomicin] + CC(C)C[C@H](NC(=O)[C@H](CCc1ccccc1)NC(=O)CN1CCOCC1)C(=O)N[C@@H](Cc1ccccc1)C(=O)N[C@@H](CC(C)C)C(=O)[C@@]1(C)CO1 [Carfilzomib],21.2
18,COc1cccc2c1C(=O)c1c(O)c3c(c(O)c1C2=O)CC(O)(C(=O)CO)CC3OC1CC(N)C(O)C(C)O1.Cl (stereo not given) [Doxorubicin (Adriamycin) HCl] + CC(C)C[C@H](NC(=O)[C@H](CCc1ccccc1)NC(=O)CN1CCOCC1)C(=O)N[C@@H](Cc1ccccc1)C(=O)N[C@@H](CC(C)C)C(=O)[C@@]1(C)CO1 [Carfilzomib],7.61
19,O=C(C=Cn1cnc(-c2cc(C(F)(F)F)cc(C(F)(F)F)c2)n1)NNc1cnccn1 + CC(C)C[C@H](NC(=O)[C@H](CCc1ccccc1)NC(=O)CN1CCOCC1)C(=O)N[C@@H](Cc1ccccc1)C(=O)N[C@@H](CC(C)C)C(=O)[C@@]1(C)CO1 [Carfilzomib],5.58
20,C=C(c1ccc(C(=O)O)cc1)c1cc2c(cc1C)C(C)(C)CCC2(C)C [Bexarotene] + CC(C)C[C@H](NC(=O)[C@H](CCc1ccccc1)NC(=O)CN1CCOCC1)C(=O)N[C@@H](Cc1ccccc1)C(=O)N[C@@H](CC(C)C)C(=O)[C@@]1(C)CO1 [Carfilzomib],25.7
